This passage reports composite z-score and z-score results from PubChem BioAssay.

Assay [1] can be described thus: small molecules captured by biotinylated probe aFSTL3 – biochemical, small-molecule microarray, fluorescence 635/667, stem cell growth factor project, primary screen (AID 1064).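 Also: measures binding of the biotinylated anti-FSTL3 antibody to printed compounds.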 Conditions: higher = more signal.
Assay [2] can be described thus: binders from COS7 lysate, DM2A8 probe, primary screen, torsin A project, cell lysate, small-molecule microarray, fluorescence 635/667 (AID 1065). As to conditions: higher = more signal, COS7 lysate expressing mutant human TOR1A.
A short description of assay [3]: small molecules captured by biotinylated probe aFGF2 – biochemical, small-molecule microarray, fluorescence 635/667, stem cell growth factor project, primary screen (AID 1067).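 Also: measures binding of biotinylated aFGF2 protein to printed compounds on slides; z-score merges feature fluorescence and signal-to-noise across triplicate slides.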 Conditions: higher = more signal.
A short description of assay [4]: small molecules captured by biotinylated probe aFGF10 – biochemical, small-molecule microarray, fluorescence 635/667, stem cell growth factor project, primary screen (AID 1071).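 Also: score merges 667 nm spot intensity and signal to noise from triplicate slides.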 Conditions: higher = more signal.
Assay [5] deals with Neurogenic locus notch homolog protein 2 (Homo sapiens) (UniProt Q04721). Put plainly: small molecules binding Notch2 protein – biochemical, small-molecule microarray, 635 nm fluorescence, stem cell growth factors, primary screen (AID 1073). Conditions: higher = more signal.
In assay [6] the target is Pro-neuregulin-1, membrane-bound isoform (Homo sapiens) (UniProt Q02297). Put plainly: small molecules binding neuregulin-1 protein – biochemical, small-molecule microarray, fluorescence 635/667, psychiatric disease protein project, primary screen (AID 1075).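 Also: score combines 667 nm spot fluorescence with signal to noise.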 Conditions: NRG1 binding, 635 nm fluorescence, higher = more signal.
Assay [7] has as its system Neuregulin-1 EGF-like domain. Description: small molecules binding NRG1 EGF domain – biochemical, small-molecule microarray, 635 nm fluorescence, primary screen (AID 1081).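 Also: binding of the protein to compounds printed on small-molecule microarray slides.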 Conditions: higher = more signal.
The nature of assay [8]: FRG1 expression reporter modulators in myotubes – cell-based, C2C12 myotubes, firefly/Renilla luciferase, luminescence, FRG1 inhibition for FSHD, primary screen (AID 1084). As to conditions: FRG1 promoter luciferase, higher = more signal, called active from +8 up or from −8 down.
The nature of assay [9]: small molecules captured by biotinylated probe aFST – biochemical, small-molecule microarray, fluorescence 635/667, stem cell growth factor project, primary screen (AID 1086).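 Also: score merges 667 nm fluorescence with signal-to-noise of each printed compound spot.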 As to conditions: higher = more signal.
The nature of assay [10]: binders of probe aHhip on microarray, primary screen, stem cell growth factor project, biochemical, small-molecule microarray, fluorescence 635/667 (AID 1087).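 Also: score merges spot fluorescence at 667nm with spot signal to noise ratio.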 Conditions: higher = more signal.
Assay [11] concerns PRMT1 (protein arginine N-methyltransferase 1). Put plainly: small molecules binding arginine methyltransferase PRMT1 – biochemical, small-molecule microarray, 635 nm fluorescence, primary screen (AID 1088).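 Also: binding of Prmt1 protein to compounds spotted on small-molecule microarray slides.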 Conditions: higher = more signal.
A short description of assay [12]: growth effects on S. cerevisiae YJM789 – YJM789 clinical isolate, OD600, 24 h, basal, primary screen (AID 1089).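 Also: growth of clinical yeast isolate S. cerevisiae YJM 789 seeded 1000 cells per well; test concentration not given here.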 As to conditions: higher = more signal, called active from +8 up or from −8 down.
Assay [13] in a line: S. pombe growth modifiers, basal conditions – strain 972, OD600, 24 h, no modulator, primary screen (AID 1090).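 Also: basal condition with compound alone and no growth modifier present; test concentration not given here.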 Conditions: S. pombe 972 growth, higher = more signal, called active from +8 up or from −8 down.
Assay [14] in a line: budding yeast growth modifiers under rapamycin – strain BY4716, OD600, 96 h, primary screen (AID 1091). Also: test concentration not given here. As to conditions: S. cerevisiae BY4716 + rapamycin, higher = more signal, called active from +8 up or from −8 down.
Assay [15] addresses Torsin-1A-interacting protein 2 (Homo sapiens) (UniProt Q8NFQ8). Description: small molecules binding lysate-expressed LULL1 – cell lysate, human LULL1 lysate, 635/667 nm fluorescence, primary screen (AID 1092).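 Also: probe is lysate of COS7 cells overexpressing human LULL1; score merges per-feature 667 nm fluorescence with signal-to-noise.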 As to conditions: small-molecule microarray, hLULL1 lysate binding, 635 nm fluorescence; higher = more signal.
Assay [16] is described as follows: optical density change of DRC41 E. coli – strain DRC41, OD650, 24 h, E. coli filamentation project, primary screen (AID 1093).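 Also: MC1000 strain lacking acrAB efflux and sulA so SOS filamentation is blocked; test concentration not given here.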 As to conditions: E. coli DRC41 growth, higher = more signal, called active from +8 up or from −8 down.
Assay [17] in a line: probe aLefty2 binding to arrayed compounds – biochemical, biotinylated probe, 635/667 nm fluorescence, primary screen (AID 1094).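 Also: score merges spot fluorescence near 667 nm with spot signal-to-noise ratio.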 Conditions: small-molecule microarray, higher = more signal.
Assay [18] has as its system Noggin (protein binding on small-molecule microarray). Put plainly: small molecules binding Noggin protein – biochemical, 635/667 nm fluorescence, primary screen (AID 1095).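 Also: score merges 667 nm feature fluorescence with signal to noise over triplicate slides.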 As to conditions: 635 nm fluorescence, higher = more signal.
Assay [19] deals with Neurogenic locus notch homolog protein 3 (Homo sapiens) (UniProt Q9UM47). Description: small molecules binding NOTCH3 protein – biochemical, 635/667 nm fluorescence, primary screen (AID 1096). Conditions: small-molecule microarray, 635 nm fluorescence, higher = more signal.
A short description of assay [20]: probe aEGFR binding to arrayed compounds – biochemical, biotinylated probe, 635/667 nm fluorescence, primary screen (AID 1097).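 Also: probe is a biotinylated anti-EGFR antibody binding compounds printed on slides; score combines fluorescence near 667 nm and signal to noise of each spot.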 As to conditions: small-molecule microarray, higher = more signal.

Active and inactive are the calls of the source.

Pro-neuregulin-1, membrane-bound isoform (Homo sapiens), sequence (Q02297 whole entry, looked up, the tested form may be a part, canonical isoform): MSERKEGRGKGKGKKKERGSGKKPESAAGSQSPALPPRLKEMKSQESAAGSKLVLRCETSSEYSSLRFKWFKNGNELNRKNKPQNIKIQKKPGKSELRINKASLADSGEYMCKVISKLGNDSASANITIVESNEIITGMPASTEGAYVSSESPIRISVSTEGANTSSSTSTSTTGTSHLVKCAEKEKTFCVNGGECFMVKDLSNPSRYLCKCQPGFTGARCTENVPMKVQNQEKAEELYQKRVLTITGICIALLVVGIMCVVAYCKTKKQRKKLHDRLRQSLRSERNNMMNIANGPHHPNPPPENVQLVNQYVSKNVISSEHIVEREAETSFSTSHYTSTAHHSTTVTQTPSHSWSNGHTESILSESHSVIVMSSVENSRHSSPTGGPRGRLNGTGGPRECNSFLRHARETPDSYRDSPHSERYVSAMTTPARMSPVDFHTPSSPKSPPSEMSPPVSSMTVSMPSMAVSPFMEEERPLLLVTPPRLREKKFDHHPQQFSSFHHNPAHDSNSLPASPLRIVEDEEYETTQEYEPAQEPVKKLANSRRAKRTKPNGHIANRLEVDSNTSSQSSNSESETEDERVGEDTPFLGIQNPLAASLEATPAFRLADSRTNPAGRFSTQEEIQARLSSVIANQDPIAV
Neurogenic locus notch homolog protein 2 (Homo sapiens), sequence (Q04721 whole entry, looked up, canonical isoform): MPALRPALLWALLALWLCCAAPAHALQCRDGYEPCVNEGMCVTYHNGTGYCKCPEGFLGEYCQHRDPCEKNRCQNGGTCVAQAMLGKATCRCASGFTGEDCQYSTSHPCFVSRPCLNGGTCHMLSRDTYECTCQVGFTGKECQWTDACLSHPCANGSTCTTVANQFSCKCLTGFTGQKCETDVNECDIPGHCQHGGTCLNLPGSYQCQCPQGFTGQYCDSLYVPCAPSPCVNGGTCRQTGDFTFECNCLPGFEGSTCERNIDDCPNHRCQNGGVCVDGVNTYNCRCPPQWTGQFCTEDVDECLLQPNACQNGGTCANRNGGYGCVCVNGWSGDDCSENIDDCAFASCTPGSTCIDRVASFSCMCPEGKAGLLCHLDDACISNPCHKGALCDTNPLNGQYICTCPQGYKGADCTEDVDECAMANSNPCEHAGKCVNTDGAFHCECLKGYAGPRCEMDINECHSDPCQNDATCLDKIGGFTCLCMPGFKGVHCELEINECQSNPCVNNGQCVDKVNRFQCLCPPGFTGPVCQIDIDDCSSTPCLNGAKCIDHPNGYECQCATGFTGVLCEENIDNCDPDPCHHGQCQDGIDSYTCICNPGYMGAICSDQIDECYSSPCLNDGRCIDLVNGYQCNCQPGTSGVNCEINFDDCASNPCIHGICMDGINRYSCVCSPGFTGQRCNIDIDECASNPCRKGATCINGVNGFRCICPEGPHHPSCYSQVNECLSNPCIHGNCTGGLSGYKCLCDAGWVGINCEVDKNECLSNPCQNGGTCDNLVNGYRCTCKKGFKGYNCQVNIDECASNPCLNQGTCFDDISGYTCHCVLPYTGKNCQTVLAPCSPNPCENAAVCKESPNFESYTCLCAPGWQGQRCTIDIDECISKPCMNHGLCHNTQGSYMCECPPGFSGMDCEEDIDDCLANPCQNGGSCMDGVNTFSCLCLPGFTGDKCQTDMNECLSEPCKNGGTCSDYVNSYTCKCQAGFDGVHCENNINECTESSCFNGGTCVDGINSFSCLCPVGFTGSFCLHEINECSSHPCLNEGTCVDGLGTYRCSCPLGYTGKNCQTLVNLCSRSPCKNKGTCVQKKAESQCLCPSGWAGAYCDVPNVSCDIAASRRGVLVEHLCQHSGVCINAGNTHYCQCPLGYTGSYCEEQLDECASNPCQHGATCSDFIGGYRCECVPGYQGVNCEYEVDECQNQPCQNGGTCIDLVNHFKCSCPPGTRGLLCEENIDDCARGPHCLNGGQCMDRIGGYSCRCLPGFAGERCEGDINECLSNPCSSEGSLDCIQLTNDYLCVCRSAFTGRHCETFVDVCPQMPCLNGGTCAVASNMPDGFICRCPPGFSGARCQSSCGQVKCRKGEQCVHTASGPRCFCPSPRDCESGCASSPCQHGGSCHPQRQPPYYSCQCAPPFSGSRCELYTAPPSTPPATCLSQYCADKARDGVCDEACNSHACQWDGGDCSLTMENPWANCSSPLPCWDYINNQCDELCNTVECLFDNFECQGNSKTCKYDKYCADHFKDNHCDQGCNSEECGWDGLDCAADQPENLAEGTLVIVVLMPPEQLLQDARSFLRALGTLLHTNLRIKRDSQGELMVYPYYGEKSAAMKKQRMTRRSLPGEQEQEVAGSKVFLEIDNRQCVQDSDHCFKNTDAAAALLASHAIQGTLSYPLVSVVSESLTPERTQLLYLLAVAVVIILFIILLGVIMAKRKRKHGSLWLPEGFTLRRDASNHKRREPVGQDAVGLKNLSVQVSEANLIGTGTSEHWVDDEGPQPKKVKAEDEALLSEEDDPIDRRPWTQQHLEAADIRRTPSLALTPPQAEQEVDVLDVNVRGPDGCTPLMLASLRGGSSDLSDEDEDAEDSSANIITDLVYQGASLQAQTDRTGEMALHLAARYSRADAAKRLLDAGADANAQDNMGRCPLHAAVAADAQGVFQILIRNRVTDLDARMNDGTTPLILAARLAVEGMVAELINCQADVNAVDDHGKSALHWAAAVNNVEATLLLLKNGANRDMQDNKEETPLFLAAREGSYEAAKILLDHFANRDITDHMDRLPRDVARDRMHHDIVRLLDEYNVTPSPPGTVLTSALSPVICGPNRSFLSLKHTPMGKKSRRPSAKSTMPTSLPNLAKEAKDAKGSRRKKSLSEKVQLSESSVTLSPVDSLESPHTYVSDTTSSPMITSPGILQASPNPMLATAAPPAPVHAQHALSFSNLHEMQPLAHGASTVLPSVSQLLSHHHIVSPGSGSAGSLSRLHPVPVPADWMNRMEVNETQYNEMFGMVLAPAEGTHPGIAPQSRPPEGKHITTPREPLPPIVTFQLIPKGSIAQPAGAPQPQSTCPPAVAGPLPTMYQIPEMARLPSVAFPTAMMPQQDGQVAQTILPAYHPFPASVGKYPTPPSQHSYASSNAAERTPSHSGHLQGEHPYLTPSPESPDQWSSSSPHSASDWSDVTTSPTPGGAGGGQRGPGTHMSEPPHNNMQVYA
Torsin-1A-interacting protein 2 (Homo sapiens), sequence (Q8NFQ8 whole entry, looked up): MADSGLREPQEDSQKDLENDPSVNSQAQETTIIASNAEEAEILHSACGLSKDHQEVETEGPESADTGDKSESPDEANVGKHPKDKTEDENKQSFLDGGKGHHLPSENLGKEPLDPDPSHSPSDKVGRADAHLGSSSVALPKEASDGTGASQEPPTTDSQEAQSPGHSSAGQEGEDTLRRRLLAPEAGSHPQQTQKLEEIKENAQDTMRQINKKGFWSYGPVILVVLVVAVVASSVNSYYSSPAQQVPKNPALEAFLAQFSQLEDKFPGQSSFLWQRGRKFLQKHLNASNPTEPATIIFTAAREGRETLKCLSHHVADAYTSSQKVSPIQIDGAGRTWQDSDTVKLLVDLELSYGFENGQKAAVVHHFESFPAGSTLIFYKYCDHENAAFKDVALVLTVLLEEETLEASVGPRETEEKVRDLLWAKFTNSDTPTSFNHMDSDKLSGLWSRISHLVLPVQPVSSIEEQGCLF

As to `NC(=O)[C@@H]1[C@H]2C(=O)O[C@H](c3ccccc3)[C@H](c3ccccc3)N2[C@H](c2ccc(O)cc2)[C@@]12C(=O)Nc1ccc(C#CC3=CCCCC3)cc12`, the composite z-score was -0.542 in assay [1]; 0.103 in assay [2]; -0.222 in [3]; 0.604 in [4]; -0.173 in assay [5]; 1.68 in assay [6]. For the same molecule, the composite z-score is 1.15 in assay [7]; -0.21 in assay [9]; -0.357 in [10]; 1.55 in assay [11]; 3.22 in [15]; -0.21 in [17]. In addition, the results for the composite z-score in assay [18], in [19] and in assay [20] were 0.87, 1.11 and -0.176, respectively. For the same molecule, the z-score was 0.009 (inactive) in assay [8]; 1.98 (inactive) in [12]; 1.4 (inactive) in assay [13]; 2.74 (inactive) in assay [14]; -0.716 (inactive) in assay [16].
For `O=C1NC(=O)C2C1C=CC(C(O)c1ccc(I)cc1)N2Nc1ccccn1` (stereo not given), the composite z-score was 0.193 in [1]; 0.142 in [2]; 0.0111 in [3]; -0.0668 in assay [4]; 0.599 in [5]; 1.71 in [6]. The composite z-score in assay [7] is 0.725; in [9], -0.0237; in [10] it was -0.0173; in [11], 0.321; in assay [15] it was 2.56; in assay [17], -0.0328. For the same molecule, the composite z-score in assay [18] is 0.143; in [19] it was 0.15; in assay [20], -0.0947. In addition, the z-score is 0.63 (inactive) in assay [8]; -0.353 (inactive) in [12]; 0.426 (inactive) in assay [13]; 0.17 (inactive) in assay [14]; -0.956 (inactive) in assay [16].
For `CN(C)CCCCCCNC(=O)[C@@H]1C[C@@H]2C(=O)N[C@@H](CCCC[N+](C)(C)C)C(=O)N2[C@@H]1c1ccc(O)cc1`, the composite z-score in [1] is -0.725; in assay [2], 0.601; in [3] it was -0.183; in assay [4], -0.0779; in [5] it was -1.07; in assay [6] it was 0.334. For the same molecule, the composite z-score in assay [7] was 1.25; in assay [9], -0.334; in [10] it was -0.865; in assay [11], 0.821; in assay [15], 0.219; in assay [17], -0.0907. Further, the composite z-score in assay [18] is 0.576; in assay [19], 0.0475; in assay [20], -0.221. The z-score in assay [8] was 4.62 (inactive); in [12] it was -0.581 (inactive); in assay [13], -0.689 (inactive); in assay [14], -0.414 (inactive); in [16], -0.227 (inactive).
Take `CC(C)(C)OC(=O)CC[C@]1(C(N)=O)N=C(c2ccc(OCCCO)cc2)O[C@H]1c1ccccc1`: the composite z-score in assay [1] was 1.05; in assay [2], 1.16; in [3], 0.0466; in assay [4], 0.27; in assay [5], 1.53; in assay [6], 2.53. The composite z-score in [7] stood at 1.07; in assay [9] it was 0.994; in [10], 0.294; in [11], 0.735; in assay [15] it was 3.74; in [17] it was 0.423. For the same molecule, the composite z-score was found to be 0.115 in [18], 0.89 in assay [19] and 0.372 in assay [20]. In addition, the z-score in assay [8] was -0.578 (inactive); in assay [12], 0.519 (inactive); in [13], 0.256 (inactive); in assay [14], 0.793 (inactive); in assay [16] it was 0.152 (inactive).
For `COC(=O)[C@@]1(Cc2ccc(OC)cc2)[C@H]2c3cc(C(=O)N4CCCC4)n(Cc4nc5ccccc5[nH]4)c3C[C@H]2CN1C(=O)c1ccccc1`, the composite z-score in assay [1] was determined as 1.13; in assay [2] it was 0.572; in assay [3], 0.417; in assay [4] it was 1; in assay [5] it was 1.82; in assay [6], 2.11. Besides, the composite z-score in [7] is 1.14; in [9] it was 1.65; in [10] it was -0.229; in assay [11], 0.661; in assay [15], 3.73; in assay [17], 0.759. Besides, the composite z-score is -0.214 in assay [18], 1.05 in assay [19] and 0.225 in assay [20]. The z-score is 4.38 (inactive) in assay [8]; -0.0237 (inactive) in assay [12]; 0.955 (inactive) in assay [13]; 2.07 (inactive) in assay [14]; 0.138 (inactive) in [16].
